PubChem BioAssay AID1159580 (chemical genetic matrix, 2015)
Where “and” joins values, the source holds several entries; their conditions need not be identical. Equal values may be shown once. In all, about 5,500 compounds went through this assay and about 2,000 (36%) were called active. About 18% were inconclusive and are not listed. No stated cut-off is given here; in the data, active means normalized growth mostly below about 0.91 (no sharp cut-off); inconclusive means no clear call, values can overlap the other calls; inactive means mostly above about 0.92. The list shows a part of the results.

Experiment: chemical genetic growth profiling, strain panel (AID 1159580);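 further: tested at 20 µM; growth read once vehicle control cultures reached saturation at 30 °C; 1 = growth at the plate median or of vehicle wells; lower values mean less growth of the strain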
Conditions: S. cerevisiae deletion strains, growth OD

Measured: normalized growth

C[C@]12CCC3C(CC[C@]4(O)C[C@@H](O)CC[C@]34C=O)[C@@]1(O)CCC2C1=CC(=O)OC1 (stereo not given in full)
active: locus YER015W, strain faa2, hits give low values 0.922
inactive: locus YAL021C, strain ccr4, hits give low values 0.92 | locus YAL026C, strain drs2, hits give low values 0.983 | locus YAL030W, strain snc1, hits give low values 0.975 | locus YBL061C, strain skt5, hits give low values 0.979 | locus YBR009C, strain hhf1, hits give low values 0.967 | locus YBR021W, strain FUR4, hits give low values 1 | locus YBR023C, strain chs3, hits give low values 0.98 | locus YBR171W, strain sec66, hits give low values 0.986 | locus YBR229C, strain ROT2, hits give low values 0.94 | locus YBR231C, strain swc5, hits give low values 0.995 | locus YBR279W, strain paf1, hits give low values 0.986 | locus YCL011C, strain gbp2, hits give low values 0.943 | locus YCL016C, strain dcc1, hits give low values 0.958 | locus YCL029C, strain bik1, hits give low values 0.962 | locus YCL069W, strain vba3, hits give low values 0.981 | locus YCR088W, strain abp1, hits give low values 0.988 | locus YDL005C, strain med2, hits give low values 0.969 | locus YDL035C, strain GPR1, hits give low values 0.964 | locus YDL040C, strain nat1, hits give low values 0.992 | locus YDL074C, strain BRE1, hits give low values 1.01 | locus YDL101C, strain DUN1, hits give low values 0.987 | locus YDL185W, strain tfp1, hits give low values 0.962 | locus YDL192W, strain arf1, hits give low values 0.976 | locus YDR001C, strain nth1, hits give low values 0.967 | locus YDR069C, strain doa4, hits give low values 0.986 | locus YDR101C, strain arx1, hits give low values 0.97 | locus YDR137W, strain rgp1, hits give low values 0.971 | locus YDR159W, strain sac3, hits give low values 1.05 | locus YDR162C, strain NBP2, hits give low values 0.975 | locus YDR195W, strain ref2 1.01 | locus YDR297W, strain sur2, hits give low values 0.994 | locus YDR318W, strain mcm21, hits give low values 0.98 | locus YDR334W, strain swr1, hits give low values 0.978 | locus YDR335W, strain msn5, hits give low values 0.989 | locus YDR388W, hits give low values 0.982 | locus YDR392W, strain spt3, hits give low values 0.889 | locus YDR502C, strain sam2, hits give low values 0.99 | locus YEL003W, strain gim4, hits give low values 0.991 | locus YEL037C, strain rad23, hits give low values 0.979 | locus YEL061C, strain CIN8 (second series), hits give low values 0.984 | locus YEL061C, strain CIN8, hits give low values 0.986 | locus YER016W, strain bim1, hits give low values 0.991 | locus YER110C, hits give low values 0.98 | locus YER111C, strain swi4, hits give low values 1.02 | locus YER155C, strain BEM2 (second series), hits give low values 1.06 | locus YER155C, strain BEM2, hits give low values 0.994 | locus YER167W, strain BCK2, hits give low values 0.984 | locus YFR010W, strain ubp6, hits give low values 0.982 | locus YGL078C, strain dbp3, hits give low values 0.996 | locus YGL086W, strain mad1, hits give low values 0.992 | locus YGL167C, strain pmr1, hits give low values 0.965 | locus YGL173C, strain kem1, hits give low values 0.994 | locus YGL227W, strain vid30, hits give low values 0.998 | locus YGL240W, strain doc1, hits give low values 1.03 | locus YGL248W, strain PDE1, hits give low values 1 | locus YGL253W, strain hxk2, hits give low values 0.985 | locus YGR135W, strain pre9, hits give low values 0.975 | locus YGR229C, strain SMI1, hits give low values 0.991 | locus YGR252W, strain gcn5, hits give low values 0.988 | locus YHR013C, strain ard1, hits give low values 0.953 | locus YHR027C, strain rpn1, hits give low values 0.973 | locus YHR030C, strain SLT2, hits give low values 0.991 and 0.995 | locus YHR079C, strain IRE1 (second series), hits give low values 0.98 | locus YHR079C, strain IRE1, hits give low values 0.988 | locus YHR094C, strain hxt1, hits give low values 0.976 | locus YHR129C, strain ARP1, hits give low values 0.989 | locus YHR142W, strain chs7, hits give low values 0.971 | locus YHR200W, strain rpn10, hits give low values 0.964 | locus YIL066C, strain RNR3, hits give low values 0.95 | locus YIL073C, strain SPO22, hits give low values 0.958 | locus YIL125W, strain kgd1, hits give low values 0.969 | locus YIR030C, strain dcg1, hits give low values 0.975 | locus YJL092W, strain hpr5, hits give low values 0.97 | locus YJL095W, strain BCK1 (second series), hits give low values 0.98 | locus YJL095W, strain BCK1, hits give low values 1.05 and 1.01 | locus YJL115W, strain asf1, hits give low values 0.968 | locus YJL129C, strain trk1, hits give low values 0.999 | locus YJL134W, strain LCB3, hits give low values 0.98 | locus YJL154C, strain vps35, hits give low values 0.984 | locus YJL164C, strain tpk1, hits give low values 0.933 | locus YJL166W, strain qcr8, hits give low values 1 | locus YJL168C, strain set2, hits give low values 0.982 | locus YJL187C, strain SWE1 (second series), hits give low values 1.01 | locus YJR043C, strain POL32, hits give low values 0.964
